{"source": "PubChem BioAssay AID570", "about": "(The Scripps Research Institute Molecular Screening Center, 2006)", "note": "Out of some 65,000 compounds screened, about 45 (0.07%) were called active. This excerpt belongs to a sample that is enriched for actives. Unmarked numbers belong to inactive results.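 How the source made its calls: active means inhibition above the mean of compound-free control plate wells plus 3 SD (cut at about 14% in these data); inactive means the rest.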"}
{"biological_target": "Collagenase 3 (Homo sapiens) (UniProt P45452)", "experiment": "human MMP13 inhibitors, primary screen, biochemical, FRET peptide cleavage (AID 570);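 further: 0% = DMSO wells and 100% = wells with reference MMP-13 inhibitor after basal subtraction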", "conditions": "MMP-13 fTHP FRET cleavage, Mca fluorescence; at 4 µM; stronger effect = higher value"}
{"molecule": "COCCNCCOCCOc1cccc(OC)c1", "inhibition": "-0.9%"}
{"molecule": "COc1cc(C(O)c2nc3ccccc3n2C)cc(OC)c1OC", "note": "(configuration not stated)", "inhibition": "1%"}
{"molecule": "Cn1c(Cc2csc(N)n2)nnc1SC/C=C/c1ccccc1", "inhibition": "6.2%"}
{"molecule": "Cc1ccc(-c2noc(CSc3nnc(-c4ccccc4)n3C)n2)cc1", "inhibition": "7.2%"}
{"molecule": "Cn1c(=O)c2c(nc(Br)n2CCSc2nc3ccccc3o2)n(C)c1=O", "inhibition": "0.1%"}
{"molecule": "N#CCSc1nc2ccccc2c(=O)n1-c1ccccc1", "inhibition": "-3.9%"}
{"molecule": "O=C(CSc1n[nH]c(-c2cccnc2)n1)Nc1ccnc2ccccc12", "inhibition": "-1.2%"}
{"molecule": "NC(CSC12CC3CC(CC(C3)C1)C2)C(=O)O", "note": "(configuration not stated)", "inhibition": "2.6%"}
{"molecule": "c1nc(COc2nsnc2N2CCOCC2)cs1", "inhibition": "2.5%"}
{"molecule": "O=C(O)CCSc1nnc(-c2ccccc2)n1-c1ccccc1", "inhibition": "-3.8%"}
{"molecule": "O=c1[nH]c(=O)n(Cc2ccco2)c2c1C(C(F)(F)F)(C(F)(F)F)N=C(c1ccco1)N2", "inhibition": "-3.7%"}
{"molecule": "CCOC(=O)N1CCC(NC(=O)Cn2cc3c(n2)CCCCC3)CC1", "inhibition": "3%"}
{"molecule": "CCC(=O)Nc1ccc2c(c1)nc(CCN1CCN(C)CC1)n2C", "inhibition": "-0.5%"}
{"molecule": "CCC(C)(C)NC(=O)C(c1cccn1C)N(Cc1ccc(C)cc1)C(=O)Cn1nnc2ccccc21", "note": "(configuration not stated)", "inhibition": "2.1%"}
{"molecule": "COc1ccc(CNC2CCCCC2)cc1", "inhibition": "5.3%"}
{"molecule": "Cc1cccc(NC(=O)CN2CCCN(S(=O)(=O)c3ccc(Br)s3)CC2)c1", "inhibition": "-0.8%"}
{"molecule": "OC(COc1cccc2ccccc12)CN1CCN(c2ccccn2)CC1", "note": "(configuration not stated)", "inhibition": "0.9%"}
{"molecule": "COC(=O)c1ccc(NC(=O)CSc2nnc(Cc3cccn3C)n2-c2ccc(F)cc2)cc1", "inhibition": "-0.2%"}
{"molecule": "CCOC(=O)[C@H]1CCC[C@@H](NS(=O)(=O)c2ccc(NC(C)=O)cc2)C1", "inhibition": "0%"}
{"molecule": "COc1ccc(NC(=O)CN2CCN(S(=O)(=O)c3ccc(F)cc3)CC2)cc1Cl", "inhibition": "-15.6%"}
{"molecule": "COc1ccc(C2C(C(=O)N3CCN(c4ccc(OC)cc4)CC3)c3ccccc3C(=O)N2C)cc1", "note": "(configuration not stated)", "inhibition": "2.8%"}
{"molecule": "CCN1C(=O)/C(=C2/Sc3ccccc3N2CCCS(=O)(=O)O)SC1=S", "inhibition": "17.1% (active)"}
{"molecule": "COC(CCN(C)C)(c1ccccc1)c1ccccc1", "inhibition": "-0.2%"}
{"molecule": "CC1CCCC(NC(=O)CN2CCN(Cc3ccc(Cl)cc3)C2=O)C1C", "note": "(configuration not stated)", "inhibition": "-0.6%"}
{"molecule": "Nc1nonc1-c1noc(-c2ccc(Br)o2)n1", "inhibition": "-4.4%"}
{"molecule": "O=C(O)C1CCN(S(=O)(=O)N2CCOCC2)CC1", "inhibition": "-0.5%"}
{"molecule": "COc1cccc(-n2cc3c(c2-c2ccccc2)c(=O)n(C)c(=O)n3C)c1", "inhibition": "-1.8%"}
{"molecule": "CN(C(=O)C1CCOC1)c1nnc(-c2cccnc2)s1", "note": "(configuration not stated)", "inhibition": "-4.2%"}
{"molecule": "O=c1ccn(Cc2ccccc2Cl)cc1", "inhibition": "0.5%"}
{"molecule": "CC(NC(=O)c1ccco1)C(=O)Nc1nc(-c2ccccn2)cs1", "note": "(configuration not stated)", "inhibition": "1.6%"}
{"molecule": "CC1(C)Cc2ccccc2-c2nnc(-c3cccc(O)c3)n21", "inhibition": "-1.1%"}
{"molecule": "Cc1ccsc1-c1nc(CSCC(=O)NCCN2CCCC2)c(C)o1", "inhibition": "-72.5%"}
{"molecule": "COc1ccccc1N(C(=O)Cn1nnc2ccccc21)C(C(=O)NCc1ccco1)c1ccc(C)o1", "note": "(configuration not stated)", "inhibition": "7.4%"}
{"molecule": "O=C(CSc1nnc(-c2cccs2)n1-c1ccccc1)N1CCN(C(=O)c2ccco2)CC1", "inhibition": "2.3%"}
{"molecule": "CN(C)CCOC(=O)C(c1ccccc1)C1(O)CCCC1", "note": "(configuration not stated)", "inhibition": "3.8%"}
{"molecule": "CCN(CC)Cc1c(C(=O)OC)nnn1-c1nonc1N", "inhibition": "-0.9%"}
{"molecule": "CN(Cc1ccccc1)Cc1ccccc1F", "inhibition": "0.3%"}
{"molecule": "COc1cccc(-c2nnc(N(C)C(=O)c3ccno3)s2)c1", "inhibition": "-8.4%"}
{"molecule": "Cc1noc(C)c1CSc1nc2cc(S(=O)(=O)N3CCOCC3)ccc2o1", "inhibition": "-0.9%"}
{"molecule": "COc1ccc(OC)c(NC(=O)CCN2CCC(C)CC2)c1", "inhibition": "3.7%"}
{"molecule": "CCOC(=O)c1sc(=S)n(-c2cccc(OC)c2)c1N", "inhibition": "5.8%"}
{"molecule": "CC1(C)CC(=O)C(C=NCc2cccnc2)=C(O)C1", "inhibition": "2.8%"}
{"molecule": "Cc1cc(C)nc(N2C(=O)CC(Cc3ccccc3)C2=O)n1", "note": "(configuration not stated)", "inhibition": "2.4%"}
{"molecule": "CCOc1ccc(C(=O)Nc2ccncc2)cc1", "inhibition": "3.1%"}
{"molecule": "O=C(Cn1c(-c2cncs2)nc2ccccc21)NC1CCCC1", "inhibition": "-3.3%"}
{"molecule": "C=CCNC(=O)c1cc(-c2ccccc2O)on1", "inhibition": "6%"}
{"molecule": "Cc1nonc1OCCn1nnnc1N", "inhibition": "-19.6%"}
{"molecule": "CC(C)(C)n1nnnc1C(c1ccc2ncccc2c1)N1CCSCC1", "note": "(configuration not stated)", "inhibition": "-2.5%"}
{"molecule": "CCC1CCCCN1C(=O)Nc1cccc(NC(=O)N2CCCCC2CC)c1", "note": "(configuration not stated)", "inhibition": "-2.3%"}
{"molecule": "COc1ccc(-n2nnc3c(=O)n(CC(=O)OCc4ccccc4)cnc32)cc1", "inhibition": "1.8%"}
{"molecule": "COc1ccc(N2CCN(C(=O)CSc3nnc4ncccn34)CC2)cc1", "inhibition": "4.1%"}
{"molecule": "Cc1oc(-c2cccc(Cl)c2)[n+]([O-])c1C", "inhibition": "-6.2%"}
{"molecule": "CCOC(=O)C(CCOc1cccc(CC)c1)C(=O)OCC", "inhibition": "4.3%"}
{"molecule": "COc1ccc(O)c(C(=O)c2cnc3onc(C(C)C)c3c2)c1", "inhibition": "8.5%"}
{"molecule": "CCOC(=O)C1=C(C)NC(C)=C(C(=O)OCC)C1c1ccccn1", "inhibition": "-0.7%"}
{"molecule": "CC(C)OC(=O)c1cc(NC(=O)C2C3CCC(O3)C2C(=O)O)cc(C(=O)OC(C)C)c1", "note": "(configuration not stated)", "inhibition": "-25.2%"}
{"molecule": "CCCCCCC(=O)N(O)C1CC(=O)N(c2ccccc2)C1=O", "note": "(configuration not stated)", "inhibition": "1%"}
{"molecule": "Cc1ccc(NC(=O)Cn2nc(C)c3ccccc3c2=O)c(C)c1", "inhibition": "0.6%"}
{"molecule": "CCOC(=O)N1CCC(Nc2c(NCCCN3CCN(c4ccc(OC)cc4)CC3)c(=O)c2=O)CC1", "inhibition": "2.1%"}
{"molecule": "O=C(Nc1ccc2c(c1)OCCO2)C1CCCN(c2ncccn2)C1", "note": "(configuration not stated)", "inhibition": "4.5%"}
{"molecule": "CCC(=O)Nc1cccc(NC(=O)c2cccnc2)c1", "inhibition": "-1.1%"}
{"molecule": "COC(=O)c1ccc(Oc2nc(NC(C)C)nc(SC)n2)cc1", "inhibition": "0.3%"}
